This note sets out measurements from PMC7826789 (International Journal of Molecular Sciences, 2021).

The subject of experiment [1] is JNK3.
Experiment [2] relates to LATS1.
The test system of experiment [3] is LCK.
The subject of experiment [4] is LYN.
Experiment [5] deals with LIMK2.
Experiment [6] concerns LOK.
Experiment [7] has as its system MAP2K3.

Each structure is given as a SMILES string.

Consider `Cc1cc(NC(=O)c2cccc(NC(=O)/C=C/CN(C)C)c2)ccc1Nc1nccc(-c2cccnc2)n1` [JNK-IN-7], for which the Kinases covered result in experiment [1] is “JNK3”.

As for `O=C(O)/C=C/C(=O)O.OCCCNc1nccc(-c2c(-c3ccc(F)cc3)nn3cc(C(F)(F)F)ccc23)n1` [GW569293E], in experiment [2], the Kinases covered result was “LATS1”.

Regarding `COc1cc(-c2cncc(-c3cnn(C4CCNCC4)c3)c2)cc(OC)c1OC` [K05908], the Kinases covered entry in experiment [3] is on record as “LCK”.

As for `COc1cc2ncnc(Nc3cccc(Cl)c3F)c2cc1O[C@H]1CC[C@H]([C@@H]2NCCNC2=O)CC1` [BI00133844], the results for the Kinases covered result in experiment [3] and in experiment [4] were “LCK” and “LYN”, respectively.

Take `CCCCN(Cc1ccccc1)C(=O)c1ccc(S(=O)(=O)Nc2ccccc2)cc1` [TH257]: the Kinases covered entry in experiment [5] is listed as “LIMK2”.

For the compound `COc1cc2ncnc(Nc3ccc(F)c(Cl)c3)c2cc1O[C@H]1CC[C@H](N)CC1` [BIBW3133BS], the Kinases covered result in experiment [6] is “LOK”.

As to `Nc1nccc(-c2c(-c3ccc(F)cc3)ncn2CCCN2CCOCC2)n1` [SB-216385], the Kinases covered result in experiment [7] was “MAP2K3”.
